PubChem BioAssay AID1347426 (Functional Genomics Laboratory (NCATS/FGL), 2020)
Screen size: about 31,000 sequences; about 1,400 (4.5%) were called active. The entries come from a sample that favours actives as a whole. A number with no mark means an inactive call.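 The calls were made as follows: active = median seed-adjusted z-score above 1 or below -1; inactive = the rest.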

assay: Novel Modifiers of Survival Motor Neuron (SMN) Protein: Gene Identification via Genome-wide siRNA Screen; conditions: HEK293T SMN2-luciferase reporter, siRNA knockdown, 72 h; actives lie on both sides;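 also: luminescence tracks full-length SMN protein made from the SMN2 reporter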
How it was run: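 Steps: spot 1 pmol siRNA, add Lipofectamine RNAiMax in serum-free DMEM, seed HEK293T SMN2–luciferase reporter cells; incubate 72 h at 37 °C; add ONE-Glo; normalize luminescence to control siRNA, log10, MAD. Candidates: |MAD| > 1.0.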

| Sequence | median seed-adjusted z-score |
| --- | --- |
| CGGAAGGUAGUAAACCUUUTT against AMY1A | 0.272 |
| GGACCAACCCAGAAUCGUATT against MAOB | 0 |
| CGGAUUUGUUGCUAAAUGATT against PCDHB8 | 1.15 (active) |
| CCUUUACAAAUAACGGAUATT against NHLRC2 | 0.548 |
| GGAGGGAUGGUUACUGUUATT against TOX4 | 0 |
| GUGUAAGGAUCAAAAAGAATT against ZNF682 | -0.155 |
| GAUGAAGAAUGAUAAGUCATT against HNRNPC | -2.15 (active) |
| GGAGACAUCUGACCCAGCATT against ARHGAP9 | 0 |
| GACCGACAUUUGUGAAGAATT against ZNF547 | 0.099 |
| GCUGUUGACUCACAAUGAUTT against GCLM | 0.0509 |
| GACCUUACCUCAGACUAGATT against EXOG | 0.746 |
| GACUGACAUUGAGAUUACATT against CCT3 | -0.416 |
| CAAUCACUGUGGAAUAUCATT against INPPL1 | 0.199 |
| UGAGGACACUUCUUGGAGATT against FOXE3 | -0.451 |
| GGAAAAUCAAUAUAUCACUTT against ADH6 | -0.132 |
| CCAUGUCAGUCCUAGGAAATT against ATRIP | 0.353 |
| CGGAUUCCAGGAAUGCUAATT against EIF5B | 1.68 (active) |
| GAACUUUAUUGCAAAGUUUTT against CSRP3 | 0.15 |
| AGAACUGCGUGACUAUACATT against ZNF417 | 0.0205 |
| CCACCUAUUUGCACAAGGATT against POMT2 | -0.614 |
| GAAUCACCAUUUAAGUGCATT against PDE1C | 0.157 |
| CCAAUAUUGUGGAUCCUUUTT against HTR4 | 0.444 |

| Sequence | median seed-adjusted z-score |
| --- | --- |
| GAGCUUAGUGAUAAUAUAATT against ANP32E | -0.0648 |
| CACUUGAUGUUAUUCGUGUTT against MOAP1 | 0.0405 |
| AAGUACAUAUAACCACUUATT against RAB14 | -0.0567 |
| CGGUUGAACUUCGAAAUAUTT against NF1 | -0.36 |
| UGUUCAGCCUUGACUCAAATT against RHOU | -1.44 (active) |
| CCUCCGUCCUGUUUAGGAATT against LCN2 | 0.123 |
| ACAUCCGAGUUUAUCCUGATT against SFRS9 | -0.144 |
| GGGAAGUGGUAAAUAAAGATT against MCM7 | 0.0993 |
| UGCUCUCAGUGGAAGAGGATT against TNFRSF8 | 0.739 |
| CAUGAACCCAGUGAAGAUATT against IRF6 | -1.79 (active) |
| GAGAAAGUGUGAACUUACATT against XRCC2 | 0 |
| CCAGGCUAUCUUUCCGAUATT against PTPN3 | -0.535 |
| CCGGUCAACUGUUACGUAUTT against GJA5 | 0.707 |
| CUUUGACAGUGUUCGUGAATT against SGOL2 | 0.114 |
| GGAGUAAACCUCACUGACATT against TMPRSS5 | 1.25 (active) |
| GGAUCCUUACUUCUUGUCATT against COQ2 | -0.0121 |
| GCAGAGCGGGUUAAAAUGATT against DNAJC2 | -0.0357 |
| CCUUCUGAAAGAACGCAAATT against ABCA8 | -0.666 |
| UUUUUGAUGUGGACUCAAATT against USP18 | -0.326 |
| CGUGUGGACUUGACAAGCATT against OBSCN | -0.798 |
| AGCUUAUGCAUUUGGCAAATT against APBA3 | -0.119 |
| CAUCAUCCAUGGUAGCUUUTT against DUOX1 | -1.09 (active) |

| Sequence | median seed-adjusted z-score |
| --- | --- |
| CCUCAGCUUUUACAGCAAATT against RAD23A | -1.13 (active) |
| CAUUAACAUUGUUCGCAAATT against ACO2 | -1.57 (active) |
| GCGUCGUGGUCAUGAACAATT against PIP5K1C | -0.13 |
| AGGUCUCAGAUGAAGCGGUTT against PPM1B | 0 |
| CGUGAUCUCAAGUCCAACATT against MAP3K11 | 0.773 |
| GGUUGUUAGUGGAUCAUCATT against FBXW11 | 0.206 |
| CCUUCCCUCUACACCAUCATT against COPZ2 | -1.23 (active) |
| CCGCCCAAGUAGUAAAGAATT against ADCY3 | -0.294 |
| GGACACAUCUCGGACAGCATT against KLK9 | -0.476 |
| GAGUCGCUUUAGCUCCGAATT against XPNPEP2 | -0.158 |
| UGAAGAUGAGGGACCCUAATT against LOXL4 | -0.591 |
| GCAUGAACGCGGUCAUGAUTT against RAB40C | -0.161 |
| CGUGUUCAGUGGAAUCACATT against NPC1 | -0.195 |
| CAAGUACCCUGAUAGAGUUTT against ABHD4 | -0.054 |
| GGCUUCUUCUAUUCAAUUUTT against BCL6B | 0 |
| GGUGGAACUUUUAAUCAAATT against GABPB2 | 0.441 |
| GGAUCUGCUUUCGAACCUATT against MBOAT1 | -1.22 (active) |
| GCCUUCUCCUCUCAUAACATT against ZNF683 | -0.452 |
| GAACGAAAGGUCCUCAGUATT against SPATA21 | -1.03 (active) |
| GGAAGAAUUUCAGUCAGAATT against ZNF436 | 0.00767 |
| CCAACGACCUGGUUAUGAATT against FBP1 | -0.221 |
| CCGUCUAUAUGGAGUCUUUTT against ROR1 | -0.0044 |

| Sequence | median seed-adjusted z-score |
| --- | --- |
| AGGAGAUCGUCGACCUGGUTT against TUBA3C | -0.0806 |
| GGCUUUGUCAGUUCCCAGATT against SPRR2B | 0.388 |
| GACUUACCUUCUGAGCAUATT against ZNF792 | 0 |
| GAAGGUUUACAAGGACUUATT against KLK7 | 0 |
| GGAAGAAUUCAAUACGGCATT against FOXJ2 | -0.627 |
| GACUGACCAUACUGAUAUUTT against NPY5R | 0.213 |
| GACAAAAAGUCCAACCCUATT against CYB5R3 | -0.901 |
| CGACACUUUCUAUCGACAATT against UBA3 | 0.605 |
| CCUACACCAUGAUCGGAAATT against KIF26B | -0.153 |
| CUAUCAUAGUGACAAGCGATT against GJA5 | 0.707 |
| GUACUUCCAUAGACAGGAATT against CECR1 | 0.00187 |
| GUCCUAUCACCGUAUCUUATT against SF3B4 | -2.56 (active) |
| CUGCAAGACUUGGAGCUAATT against HDLBP | -1.18 (active) |
| GGAUAAUAAGGAUCUAUUUTT against CPNE3 | 0.109 |
| GGAAGAGUCAUACAUCAAUTT against DDX55 | 0.507 |
| GCACGAAAAUCCCGACAUATT against DDX54 | 0 |
| CGGAAAAUCAGCAACAUCATT against EPS8L2 | -0.497 |
| CGACAUCUCACUCAUGAAATT against SF3A3 | -2.1 (active) |
| GAAACACGUCAGUCCUAAUTT against LHX8 | 0 |
| GCAAGCAGGUUAUCAACGATT against FLII | -0.353 |
| GCAGUACACGAGAAAGUCATT against 1-Sep | 0.0103 |
| AGGUGAUGCAGGACAGAAATT against COL18A1 | -0.441 |

| Sequence | median seed-adjusted z-score |
| --- | --- |
| CAUUCGAUCUAGCAAAUUATT against TUBB1 | -0.289 |
| AGGUCAAUGUGACUUUCCATT against KCNJ10 | -0.0371 |
| CAUUGAGAAUAAUAACAGATT against PPP3CA | 0.74 |
| GAGUCAGGAUCGCAAGUCATT against SAFB2 | 0.0394 |
| AUGCUGAUCAGGAAAAGUATT against TEX13A | -1.22 (active) |
| CAACAACAAUCAUAGCUGATT against SSBP1 | -0.456 |
| CAUCCAGCCCUUAUACAAATT against RBM24 | 0.0471 |
| CUACCGAUGCUGAAAGACATT against PGM3 | -0.527 |
| CCAGCUCCUUUAUCAAGCATT against RAD51 | 0.594 |
| GAGUUCACCCAGAUCGAAATT against CHMP6 | -1.81 (active) |
| CUGUUUAACUGUGAGAUCATT against ANP32E | -0.0648 |
| CCAUGCUGUCUAUAGCCUATT against TRPC5 | -1.14 (active) |
| GCCUCUAAGAGCUGAGAGATT against PRSS33 | -0.588 |
| GGCUACAAUUUAAGACGAUTT against TNR | 0.498 |
| GGCAGAUGAUGGUAUCACATT against CNGA4 | 0.125 |
| GCACAGAGGAACGAACUAATT against PSMC5 | -1.06 (active) |
| CAAGACCGAGAGAACAAUATT against ENOX1 | 0.0694 |
| GAUUGUCUUCGGUCUAUUATT against STAM | 0 |
| UGGGAAUGGUAGAAACAAATT against PPIL1 | 0.166 |
